# Source: PubChem
# Shown are actives, neighbours in structure and some others; about 6% of the full set was active somewhere.
# PLK1 PBD inh – qHTS for Inhibitors of PLK1-PDB (polo-like kinase 1 - polo-box domain): Primary Screen | Plk1 PBD binding of FITC phosphopeptide, fluorescence polarization | Potency, µM, inactives show max response, negative = inhibition, usual class: inhibitors | actives 2.8% (n = 360,000); note: series mostly up to about 57 µM; nearly all actives have a fitted effect of over 65% in size
# Target sequence (P53350 whole entry, looked up, the tested form may be a part): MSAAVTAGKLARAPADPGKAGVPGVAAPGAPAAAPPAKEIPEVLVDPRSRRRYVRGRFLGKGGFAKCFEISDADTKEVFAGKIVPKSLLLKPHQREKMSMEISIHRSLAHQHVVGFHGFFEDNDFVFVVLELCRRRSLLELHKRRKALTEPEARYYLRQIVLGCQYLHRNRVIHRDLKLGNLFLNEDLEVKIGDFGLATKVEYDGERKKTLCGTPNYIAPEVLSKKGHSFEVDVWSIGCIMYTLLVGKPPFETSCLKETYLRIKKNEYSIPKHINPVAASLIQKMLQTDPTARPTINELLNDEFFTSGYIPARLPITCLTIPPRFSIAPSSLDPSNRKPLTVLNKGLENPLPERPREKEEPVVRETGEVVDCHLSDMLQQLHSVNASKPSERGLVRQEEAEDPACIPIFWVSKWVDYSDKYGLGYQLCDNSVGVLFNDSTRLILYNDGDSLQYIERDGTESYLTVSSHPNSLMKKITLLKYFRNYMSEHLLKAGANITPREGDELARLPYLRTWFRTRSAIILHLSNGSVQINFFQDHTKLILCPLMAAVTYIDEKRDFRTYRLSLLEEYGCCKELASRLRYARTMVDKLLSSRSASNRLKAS
# VDR inh – Inhibitors of the vitamin D receptor (VDR): qHTS; Vitamin D3 receptor (Homo sapiens), P11473; VDR-SRC2-3 peptide fluorescence polarization, 2 h; Potency, µM, inactives show max response, negative = inhibition, hits mostly inhibitors; actives 0.93% (n = 400,000)
#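 Measured by FP: displacement of SRC2-3 coactivator peptide from VDR by library compounds, following a two-hour ambient incubation.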
# Tau ThT inhib – qHTS for Inhibitors of Tau Fibril Formation, Thioflavin T Binding; Microtubule-associated protein tau (Homo sapiens), P10636; recombinant tau K18 P301L, heparin-induced fibrillization, ThT fluorescence; Potency, µM (top dose mostly 57.4 µM), without a hit: at the highest dose activity, negative = inhibition, most hits filed as inhibitors; actives 2.1% (n = 270,000); note: nearly all actives have a fitted effect of over 55% in size
#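 Heparin-induced (20 uM) aggregation of recombinant human K18 P301L tau, 15 uM unlabeled with 0.24 uM labeled, pH 7 acetate buffer, 6 hr at 37 C with compound. Fibrils quantified by 30 uM ThT fluorescence after 1 hr ambient incubation.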
# Tau fluor counter – Counterscreen qHTS for Inhibitors of Tau Fibril Formation, Fluorescence Polarization | actives 0.93% (n = 280,000) | Potency, µM (series often up to 57.7 µM), for inactives: at the top dose activity change, negative = decrease | tau K18 P301L (four-repeat tau fragment) Alexa594 fluorescence, heparin fibrillization; note: nearly all actives have a fitted effect of over 55% in size
#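 Human K18 P301L tau (15 uM unlabeled plus 0.24 uM Alexa 594-labeled, final) in 100 mM sodium acetate pH 7 was mixed with compound and 20 uM heparin and incubated 6 hr at 37 C.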
# Tau fibril FP – qHTS for Inhibitors of Tau Fibril Formation, Fluorescence Polarization. Potency, µM (highest dose often 57.7 µM), for the others: at the highest dose activity, negative = inhibition, usual class: inhibitors. K18 P301L tau heparin fibrillization, Alexa594 FP, 6 h. actives 0.39% (n = 280,000). Microtubule-associated protein tau (Homo sapiens), P10636. AID 1468, 2008; note: nearly all actives have a fitted effect of over 55% in size
#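 Human K18 P301L fragment (15 uM unlabeled plus 0.24 uM Alexa 594-labeled) in 100 mM sodium acetate pH 7 with compound, aggregation induced by 20 uM heparin for 6 hr at 37 C. ThT (30 uM) added for 1 hr, then Alexa 594 FP read.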
# Sfp PPTase inh – qHTS Assay for Inhibitors of Bacillus subtilis Sfp phosphopantetheinyl transferase (PPTase); Biochemical Sfp PPTase activity, qHTS; Potency, µM, inactives show largest response in the series, negative = inhibition, actives largely listed as inhibitors; AID 1490, 2009; 4'-phosphopantetheinyl transferase ffp (Bacillus subtilis), Q9F4F7; actives 3.5% (n = 310,000);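 note: the enzyme is Sfp with the accession as filed and its product quenches rhodamine fluorescence; 0% = enzyme reaction without inhibitor and -100% = no enzyme wells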
#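 With Hepes-Na pH 7.6 buffer containing 10 mM MgCl2, Sfp (15 nM) modified BHQ-2-YbbR (12.5 uM) using rhodamine-CoA (5 uM). Two reads 30 minutes apart at 525/598 nm yielded each well's rate.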
# * hit, by the source's call; ? = inconclusive; . = no result shown; ! = not active in a repeat; [ ] = dose if it differs, or a comment. Calls come from the whole dose curve; as a rule, active = well fitted curve in the direction sought with a large enough effect; inconclusive = small, poorly fitted or top-dose-only effect, or another doubt; inactive = no such curve, though single readings can be large; an effect the other way counts as inactive or inconclusive. Unless noted, % is set by controls: 0 for no effect and ±100 for the full control effect; potency is the fitted concentration of half-maximal effect.
SMILES,PLK1 PBD inh,VDR inh,Tau ThT inhib,Tau fluor counter,Tau fibril FP,Sfp PPTase inh
Cc1cccc(C)c1NC(=O)Cn1c(=O)n(Cc2ccco2)c(=O)c2ccc(C(=O)NC3CCCC3)cc21,.,-6%,-1%,-10%,?,.
O=S1(=O)c2ccccc2N(Cc2ccccc2F)c2ccccc21,.,-14%,-5%,-17%,-17%,.
COC(=O)c1ccc(CSc2cc(C)c3cc(C)cc(C)c3n2)o1,-13%,-15%,?,-7%,-12%,14µM*
CCOC(=O)c1c(-c2ccccc2)csc1NC(=O)C(C)NCCCN1CCOCC1 (centres undefined),-4%,2%,-16%,-6%,9%,40µM*
CCc1c(C)sc(NC(=O)Cn2nc(C(F)(F)F)c3c2CCCC3)c1C#N,21µM*,-11%,-7%,-10%,-9%,40µM*
CCCCCCCCCCCCCCCCOCCOCCOCCOCCOCCOCCOCCOCCOCCOCCOCCOCCOCCOCCOCCOCCOCCOCCOCCOCCO,.,2%,.,.,.,50µM*
Cc1ccc(N/N=C/c2c(O)cc(C)oc2=O)cc1,-8%,4%,?,-21%,-6%,56µM*
CN1CCN(C2=C(Cl)C(=O)N(c3ccc(Cl)cc3)C2=O)CC1,-26%,-2%,25µM*,?,?,-13%
O=C(CSc1nc2ccccc2s1)Nc1ccc(Cl)c(C(=O)O)c1,8.4µM*,2%,-10%,-12%,-3%,22µM*
FC(F)(F)c1ccccc1/C=N/Nc1ccccn1,-2%,0%,-7%,-13%,-13%,79µM*
Cc1cccc2nc(=S)n(C(=O)c3ccco3)n12,-19%,-15%,4%,-8%,-5%,16µM*
COc1cc(C)ccc1OCCSc1nc2ccc(NC(=O)c3ccco3)cc2s1,.,4%,?,?,?,.
CCOC(=O)C1=C(C)N=c2s/c(=C3\C(=O)Nc4ccccc43)c(=O)n2C1c1ccc2c(c1)OCO2 (centres undefined),-1%,-25%,18µM*,?,?,3%
COC(=O)C1=C(O)/C(=C\c2ccc(CNC(=O)C(=O)Nc3ccc(C)cc3)o2)N=C1C,-28%,16%,?,-12%,-7%,13µM*
COC(=O)C1C[C@@H]2C3=C(C(=O)[C@@](C)(NC(=O)c4ccccc4)C3[C@H](C(=O)OC)C1)[C@H](C)n1c(=O)n(-c3ccccc3)c(=O)n12 (some centres undefined),.,-13%,.,.,.,-9%
COC(=O)C1=C(C(=O)OC)C2(OC1c1cccc(F)c1)C(=O)c1ccccc1C2=O (centres undefined),-16%,8%,-12%,-10%,1%,79µM*
CCc1nn(C)c(-c2n[nH]c(=S)n2N)c1Cl,-4%,-9%,-3%,-1%,-4%,45µM*
Oc1[nH]c2ccccc2c1N=NC(=S)NCC1CCCO1 (centres undefined),-2%,1%,0%,0%,2%,?
CCCCn1c(N)c(N(CCC(C)C)C(=O)C2CC(=O)N(c3ccc4c(c3)OCCO4)C2)c(=O)[nH]c1=O (centres undefined),12µM*,19%,.,.,.,11%
O=C(c1ccc(C(F)(F)F)n(Cc2ccc(Cl)cc2)c1=O)N1CCOCC1,-6%,?,.,.,.,14%
Cc1cccc(OCC(=O)N2CCC(c3nc4ccccc4o3)CC2)c1C,.,0%,-8%,-3%,11%,.
COc1ccccc1CN1CCN(C(CC(C)C)c2nnnn2Cc2cccs2)CC1 (centres undefined),-2%,-2%,-2%,-14%,4%,89µM*
COCCCNC(=O)C(=O)NC1CCCCCC1,-23%,2%,11%,10%,-2%,13%
Cc1nc2ccccc2c(C)c1C(=O)c1ccccc1,24µM*,-17%,-8%,-6%,-4%,13%
CSc1ccccc1NC(=O)CSc1n[nH]c(N)n1,-3%,-7%,2%,4%,5%,34%
SMILES,PLK1 PBD inh,VDR inh,Tau ThT inhib,Tau fluor counter,Tau fibril FP,Sfp PPTase inh
O=c1c(C/C=C/c2ccccc2)c(O)ccn1Cc1cccc(Cl)c1,-14%,-14%,2%,-26%,?,21%
Cc1ccc(NC(=O)c2c(C)oc3ccc(O)c(CN4CCN(Cc5ccccc5)CC4)c23)cc1,.,3%,0%,-15%,?,.
CC1CCCC(NC(=O)CCC(=O)N2CCOc3ccccc32)C1C (centres undefined),15µM*,?,.,.,.,6%
CC(=O)c1sc(NCc2ccccc2)nc1C,-6%,-4%,.,.,.,-4%
Oc1ccccc1C(=S)N1CCCCC1,27µM*,-22%,?,-2%,-6%,-28%
CN(Cc1ccccc1)C(=O)NC1CCCCC1,-4%,18%,1%,4%,2%,-7%
COC1OC2COC(c3ccccc3)OC2C2OC(c3ccccc3)OC12 (centres undefined),11%,.,.,.,.,.
COc1ccc(OC)c2[nH]c(=O)c(CCNS(=O)(=O)c3ccc(F)cc3)cc12,2%,-7%,.,.,.,9%
CCCCC1=CC2=C(c3ccco3)C(=O)C(C)(OC(=O)c3ccc(OC)cc3)C(=O)C2=CN1Cc1ccco1 (centres undefined),?,?,8.9µM*!,-4%[11.6 µM],0%[11.6 µM],45µM*
CCN(CC(=O)NCc1cccs1)C(=O)c1ccc(NS(=O)(=O)c2ccc(F)cc2)cc1,-1%,-2%,.,.,.,.
COc1ccc(C2=CSC3=C(C(=O)c4cccc(S(=O)(=O)N(C)C)c4)CCN23)cc1,-12%,-5%,25µM*,?,?,1%
NC(=O)c1ccccc1N/C=C/C(=O)c1ccco1,-6%,-11%,?,0%,3%,6%
COCCN1CCN(Cc2ccc(C(=O)NC(C)C)cc2)C(=O)C1=O,.,0%,10%,0%,-13%,.
CC(O)CNCCOc1ccccc1-c1ccccc1 (centres undefined),1%,8%,-6%,-1%,2%,71µM*
O=c1[nH]c2cc(Cl)cc([N+](=O)[O-])c2c2ccc(Cl)cc12,-11%,.,.,.,.,.
O=C(Nc1cccc(C(F)(F)F)c1)c1cccnc1N1CCN(CCO)CC1,-1%,16%,-2%,-6%,-12%,15%
Cc1oc2c(c(=O)c1C)C(=O)CC(c1ccccc1)C2 (centres undefined),-2%,-11%,4%,6%,3%,-6%
CN(/N=C/c1ccc(-c2ccc([N+](=O)[O-])cc2)o1)c1ccccc1,15%,-2%,.,.,.,-4%
